Assay outcomes: PubChem BioAssay, National Center for Advancing Translational Sciences (NCATS)
The list is not random: actives were taken first. Their share in the collection is about 2.9%.
DRD3 antagonist: qHTS of D3 Dopamine Receptor Antagonist: qHTS; AID 652054, 2013; 360,000 compounds, 2.5% hits; D3R cells, DiscoveRx beta-arrestin luminescence, antagonist mode; active compounds read low; max response, negative = inhibition, %; in the data active = max response below about -50%; inconclusive = no clear call, values can overlap the other calls; note: % is set by controls: 0 for no effect and ±100 for the full control effect
Target sequence (P35462 whole entry, looked up): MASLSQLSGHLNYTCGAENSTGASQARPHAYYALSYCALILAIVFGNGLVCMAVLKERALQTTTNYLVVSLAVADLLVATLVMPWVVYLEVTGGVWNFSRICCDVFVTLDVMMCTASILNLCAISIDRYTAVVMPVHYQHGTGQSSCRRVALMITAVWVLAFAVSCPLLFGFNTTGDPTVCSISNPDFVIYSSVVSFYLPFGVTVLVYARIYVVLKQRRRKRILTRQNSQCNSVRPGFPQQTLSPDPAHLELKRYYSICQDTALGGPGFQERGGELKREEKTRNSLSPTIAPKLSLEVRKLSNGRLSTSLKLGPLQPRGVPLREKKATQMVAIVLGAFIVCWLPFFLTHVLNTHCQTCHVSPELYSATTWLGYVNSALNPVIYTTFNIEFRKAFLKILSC
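Cells plated overnight at 1500 cells/well, then exposed to library compounds with dopamine controls for 90 minutes at 37 degrees C. DiscoveRx reagent added for 30–60 minutes at room temperature; luminescence read, quantitative HTS format.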
Rango-impB inh: qHTS Assay for Inhibitors of Rango (Ran-regulated importin-beta cargo) - Importin beta complex formation; Importin subunit beta-1 (Homo sapiens), Q14974; Rango CFP/YFP FRET sensor + importin beta, 45 min; Potency, µM (series often up to 92.2 µM), inactives show top-dose inhibition of complex formation; 340,000 compounds, 0.031% hits;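 note: potency is the fitted concentration of half-maximal effect; 0% = DMSO wells and 100% = buffer wells lacking importin beta; nearly all actives have a fitted effect of over 15% in size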
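Inhibition scored from the CFP 486 nm/YFP 530 nm FRET ratio 45 min after adding 0.125 microM importin beta to 50 nM Rango biosensor preincubated 5 min with compound (room temperature, PBS with DTT, Tween-20, BSA). No-importin wells as positive control.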
DRD3 agonist: qHTS of D3 Dopamine Receptor Agonist: qHTS | D(3) dopamine receptor (Homo sapiens), P35462 | D3R DiscoveRx beta-arrestin cells, luminescence, 90 min | max activation, % | 410,000 compounds, 0.58% hits | AID 652048, 2013; in the data active = max activation above about 30%; note: 0% is about no effect
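Cells at 1500/well, incubated overnight, then treated with pinned compounds (dopamine as control) for 90 min at 37 degrees C. DiscoveRx reagent added for 30 - 60 minutes at room temperature; luminescence read.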
Rango release inh: qHTS Assay for Inhibitors of RanGTP induced Rango (Ran-regulated importin-beta cargo) - Importin beta complex dissociation; Biochemical FRET Rango-importin beta, RanGTP-induced dissociation; AID 540253, 2011; Snurportin-1 (Homo sapiens) + GTP-binding nuclear protein Ran (Homo sapiens) + Importin …; 340,000 compounds, 0.071% hits; Potency, µM (top dose mostly 46.1 µM), without a hit: at the top dose activity change, negative = inhibition; note: potency is the fitted concentration of half-maximal effect; % of control where 0% means no effect; nearly all actives have a fitted effect of over 45% in size
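Two FRET readings bracket the reaction: one 5 min after compound meets Rango–importin beta, another 45 min after RanGTP-RCC1 (0.6 uM Ran, 0.2 uM RCC1, 2 mM GTP) is added. Only the second defines inhibition.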
TSG101-PTAP inh: qHTS Assay for Iinhibitors of HIV-1 Budding by Blocking the Interaction of PTAP/TSG101. Fluorescence polarization, FITC-PTAP peptide / Tsg101 binding. AID 493005, 2010. Potency, µM (series often up to 115 µM), for the others: top-dose activity change, negative = inhibition, usual class: inhibitors. 340,000 tested, under 10 active; active = well fitted inhibition curve with a large enough effect in the main read-out, with a control signal flat, not every such curve was filed as active; inconclusive = small, poorly fitted or top-dose-only effect, or effect the other way, or a change in a side signal; inactive = no such curve, though single readings can be large or run the other way; note: potency is the fitted concentration of half-maximal effect; % of control where 0% means no effect
Target sequence (Q99816 whole entry, looked up): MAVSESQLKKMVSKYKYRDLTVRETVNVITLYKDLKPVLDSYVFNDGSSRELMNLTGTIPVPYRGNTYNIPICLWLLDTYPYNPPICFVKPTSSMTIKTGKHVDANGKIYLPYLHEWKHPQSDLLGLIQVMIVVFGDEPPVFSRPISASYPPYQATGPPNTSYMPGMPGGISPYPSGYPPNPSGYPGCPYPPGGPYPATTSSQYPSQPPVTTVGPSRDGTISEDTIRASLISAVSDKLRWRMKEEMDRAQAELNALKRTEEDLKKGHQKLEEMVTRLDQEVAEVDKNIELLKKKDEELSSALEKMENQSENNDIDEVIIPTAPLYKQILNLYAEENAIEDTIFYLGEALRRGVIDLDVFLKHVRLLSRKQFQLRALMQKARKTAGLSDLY
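Fluorescence anisotropy tracks displacement of a FITC-tagged PTAP peptide (50 nM) from the Tsg101 binding domain (10 uM), following a 20 min room-temperature incubation at pH 7.5.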
MmCpn inh: Inhibitors of TCP-1 ring complex (TRiC) of Methanococcus maripaludis (MmCpn): qHTS; purified Mm-Cpn ATPase, ADP Transcreener TR-FRET; Potency, µM (doses to about 76.9 µM), for inactives: top-dose activity, negative = inhibition, hits mostly inhibitors; 330,000 compounds, 0.031% hits; AID 504842, 2011; active = well fitted inhibition curve with a large enough effect; inconclusive = small, poorly fitted or top-dose-only effect; note: potency is the fitted concentration of half-maximal effect; % is set by controls: 0 for no effect and ±100 for the full control effect; nearly all actives have a fitted effect of over 80% in size
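Purified archaeal chaperonin (25 nM final) was preincubated with compound for 10 min at 37°C, then ATP (10 uM final) was added for 30 min at 37°C in Tris pH 7.4/KCl/MgCl2/DTT buffer. ADP was quantified by HTRF Transcreener TR-FRET.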
Numbers without * were called inactive; ? = inconclusive; · = no result shown. Unless noted, calls come from the whole dose curve.

SMILES | DRD3 antagonist | Rango-impB inh | DRD3 agonist | Rango release inh | TSG101-PTAP inh | MmCpn inh
NC(=O)C1=C[C@H](c2ccc(C(F)(F)F)cc2)C[C@H](OCc2ccc(CO)cc2)O1 | -2.4 | -3.0% | -17.1 | 16.8% | -9.2% | ·
COc1cccc(-c2cc(NC=O)c3ncc(-c4cccc(C(=O)N(C)C)c4)n3c2)c1 | 10.0 | · | 6.3 | · | · | ·
COc1ccc(OC)c(CCNc2nccn(-c3ccc(C)c(C)c3)c2=O)c1 | · | · | 3.8 | · | · | ·
Cc1ccc(C)c(OCCCC(=O)O)c1 | -18.9 | 0.1% | 0.8 | 10.7% | 2.2% | 0.9%
CCOC(=O)c1ccc(N2CCN(c3cccc(Cl)c3)CC2)c(NC(=O)Nc2ccc(OC)cc2OC)c1 | · | · | -9.2 | · | · | ·
COc1ccc(-c2cc(C)no2)cc1S(=O)(=O)Nc1c(C)cc(C)cc1C | · | · | -8.7 | · | · | ·
COc1ccccc1Nc1nn2c(=O)c3ccc(C(=O)NC4CCC(C)CC4)cc3nc2s1 (stereo not given) | · | · | -14.0 | · | · | ·
COC(=O)NC(=S)Nc1ccc(Oc2ccc(Cl)cc2Cl)c(Cl)c1 | -64.8* | 0.9% | -16.4 | 13.4% | -3.0% | -7.7%
O=C(c1ccco1)N1CCCC(N2CCN(c3cccc(C(F)(F)F)c3)CC2)C1 (stereo not given) | -65.5* | 4.9% | -18.4 | 6.5% | -4.3% | -2.8%
N/C(Cc1cccc2ccccc12)=N\O | 19.0 | -1.6% | 30.1* | -9.0% | -1.2% | -0.5%
COc1ccc(OCCN2CCC(C(=O)NC(c3ccc(F)cc3)c3ccc4ccccc4n3)CC2)cc1 (stereo not given) | -69.9* | · | -23.6 | · | · | ·
O=C(NC1CCCCC1)N1CCN(CCc2ccccc2)CC1 | -61.4* | 2.5% | -19.5 | -6.3% | · | -8.3%
COc1cc(OC)c(NC(=S)Nc2cccc(C(C)=O)c2)cc1Cl | -59.7* | -5.0% | -10.3 | -12.4% | -0.8% | -4.3%
CCc1ccc(NC(=O)C(=O)NCC(c2cccnc2)N2CCOCC2)cc1 (stereo not given) | · | · | -6.3 | · | · | ·
COc1ccc(C(=O)Nc2ccc3c(c2)nc(CCNC(C)=O)n3C)cc1 | 7.2 | -1.8% | 11.1 | 1.3% | -0.5% | 0.5%
Cn1c(=O)c2c(nc(SCC(=O)Nc3ccccc3F)n2Cc2ccccc2F)n(C)c1=O | · | · | -0.2 | · | · | ·
CC(=O)c1cccc(CN2CCN(Cc3ccc(C)cc3)C(CCO)C2)c1 (stereo not given) | -74.2* | -0.8% | -22.1 | 7.1% | 0.5% | -8.2%
COC(=O)C1=C(C)NC(C)=C(C(=O)OCCN(C)Cc2ccccc2)C1c1cccc([N+](=O)[O-])c1 (stereo not given) | -51.1* | 1.0% | -73.5 | 5.6% | -4.9% | -0.7%
COc1ccc(OC)c(/C=N/NC(=O)CCN2CCN(C(c3ccccc3)c3ccccc3)CC2)c1 | -22.7 | -0.1% | -6.3 | -18.8% | -3.3% | -1.0%
COc1cc(F)cc(C2=CC(=O)C[C@H](c3ccc(F)cc3)C2)c1 | -78.7* | -1.8% | -16.0 | 29.4% | -7.6% | 2.1%
CCC1CCCCN1S(=O)(=O)c1ccc(N2CCCCS2(=O)=O)cc1 (stereo not given) | · | · | -18.3 | · | · | ·
Cc1nc2c(OCc3cccc(Cl)c3)cccn2c1N(C)Cc1cccs1 | -21.4 | · | -6.8 | · | · | ·
CC1(C(=O)Nc2ccc3c(c2)OCCO3)CCN1C(=O)C1(c2ccc(Cl)cc2)CCC1 (stereo not given) | 21.9 | · | 72.5* | · | · | ·
COc1cc(CN2CCCC(C(=O)c3ccc(C(C)(C)C)cc3)C2)cc(OC)c1O (stereo not given) | -58.6* | -0.1% | -21.6 | -11.6% | -6.6% | -3.1%
O=C(O)CN1C(=O)NC2(CCCc3ccccc32)C1=O (stereo not given) | -19.4 | 0.4% | -6.4 | 0.1% | -0.9% | 0.9%
SMILES | DRD3 antagonist | Rango-impB inh | DRD3 agonist | Rango release inh | TSG101-PTAP inh | MmCpn inh
Cc1nc(N2CCN(Cc3ccc4c(c3)OCO4)CC2)nc2c1C(=O)CC(c1ccco1)C2 (stereo not given) | -72.5* | 1.3% | -50.9 | -5.4% | -1.2% | ?
O=C(NC(c1ccc(F)cc1)c1ccc2ccccc2n1)C1CCN(CCOc2ccc(F)cc2)CC1 (stereo not given) | ? | · | -13.8 | · | · | ·
c1ccc(OCCCc2nc(-c3ccncc3)no2)cc1 | -52.2* | -0.8% | 2.4 | 8.8% | -6.9% | 1.7%
c1ccc(CC[C@@H]2CC[C@@H](CCc3ccccc3)N2)cc1 | -87.8* | 0.6% | -13.7 | 9.2% | 1.1% | ?
Cn1c(=O)c2c(nc(CN3CCN(C(=O)c4ccco4)CC3)n2Cc2ccccc2)n(C)c1=O | -21.0 | -5.6% | -5.2 | -7.2% | -3.6% | 2.4%
COc1ccc(C(=O)NCCn2cc(SCc3cccc(F)c3)c3ccccc32)cc1OC | · | · | 7.8 | · | · | ·
C[C@@H]1CN([C@H](C)CO)S(=O)(=O)c2ccc(Br)cc2O[C@H]1CN(C)C(=O)C1CCCCC1 | -73.9* | · | 3.9 | · | · | ·
c1ccc(CN2CCN(C(c3ccccc3)c3ccccc3)CC2)cc1 | -70.0* | -1.7% | -10.9 | 8.7% | -0.9% | -0.5%
CC1(C)SC(=S)N(/N=C/c2ccccc2)C1N(O)C(=O)Nc1ccc([N+](=O)[O-])cc1 (stereo not given) | -56.1* | -0.1% | 1.2 | 9.8% | -1.6% | -3.1%
Cc1ccccc1OCCNc1cc(N2CCN(CCO)CC2)ccc1[N+](=O)[O-] | -64.4* | -3.6% | -13.8 | 7.5% | -1.7% | ?
COc1ccc(Cl)cc1Cn1c(C)c(C(=O)NCc2ccccc2C(F)(F)F)sc1=O | ? | · | -7.7 | · | · | ·
Cc1nn(-c2ccc(N3CCCC3)nn2)c(C)c1CCC(=O)N1CCN(c2ccc(F)cc2)CC1 | · | · | 4.0 | · | · | ·
Cc1ccc2ccc(S(=O)(=O)n3nc(C)cc3C)cc2c1 | -59.7* | 4.4% | -9.9 | 0.5% | -4.6% | ?
CC(=O)Nc1ccc(NC(=O)c2cccc(C(=O)OC(C)C)n2)cc1 | 11.0 | -1.6% | 0.2 | -8.6% | 2.2% | 1.1%
COc1ccc(C)cc1NC(=O)c1sc2nc(C)nc(N3CCOCC3)c2c1C | 13.0 | -0.1% | 3.3 | 24.9% | -3.7% | 0.8%
